Results on 40 compounds are retold here after PubChem BioAssay (NCATS).

Records with an inconclusive call do not appear. Active and inactive are the calls of the source. Calls follow the shape of the dose curve; as a rule, active = well fitted cell-killing curve with a large enough effect; inconclusive = small, poorly fitted or top-dose-only effect; inactive = flat fitted curve, though single readings scatter.
% is scaled to controls: 0 for no effect and ±100 for the full control effect.

A short description of the test: qHTS of pediatric cancer cell lines to identify multiple opportunities for drug repurposing: Primary screen for Rh18 cells (AID 1347102). Also: nearly all actives have a fitted effect of over 65% in size. Particulars: Rh18 rhabdomyosarcoma viability, CellTiter-Glo luminescence, 48 h; series mostly up to 46 µM; activity change, negative = cytotoxic: at the top concentration. The source says:
Drug repurposing or repositioning has been offered as a strategy for drug development in oncology programs. This approach has special potential for childhood cancers and other rare or orphan diseases, where the expected return on new drug development has been a disincentive to pharmaceuticals.
In this project we exploit the poly-pharmacology of drugs to discover new indications via phenotypic screening of a panel of 19 well-characterized cell lines derived from solid tumors seen in children and adolescents. The goal is to identify approved drugs with previously unrecognized anticancer properties that has the potential to reveal new mechanisms and biological processes involved in carcinogenesis or drug resistance. We employed a titration-based paradigm (quantitative high-throughput screening or qHTS), where all compounds were tested at multiple concentrations for their effect on cell viability. Concentration-response curves (CRCs) were derived directly from the primary screen, and both potency and efficacy values were used to identify compounds with robust bioactivity profiles. We screened the NIH Chemical Genomics Center (NCGC) Pharmaceutical Collection (NPC) and Mechanism Interrogation Plate (MIPE) small molecule collections of approved and investigational compounds against these cell lines; and measured metabolically active cells after 48 hours of compound treatment as a proxy for cell viability.
Assay Submitter: Nathalia J. Martinez, National Center for Advancing Translational Sciences, National Institutes of Health, Rockville, MD, USA; email: natalia.martinez@nih.gov
[1] Shen, M et al. Quantitative high-throughput phenotypic screening of pediatric cancer cell lines identifies multiple opportunities for drug repurposing. Oncotarget 2017 Dec 19;9(4):4758-4772. PMID 29435139.
The cells were obtained from University of North Carolina (UNC), Pediatric Preclinical Testing Program (PPT), and Coriell Institute (CI).
qHTS cell viability assay:
Cells were assayed in growth media at a density of 500-1,000 cells/well. Five microliters of cells were dispensed into 1,536-well, white, solid-bottom, TC-treated plates (Greiner Bio One) using a multidrop dispenser and incubated at 37 degrees C, 5% CO2, under a humidified atmosphere for 5 hours. Twenty-three nanoliters of compounds and controls (neutral control DMSO or positive control bortezomib at final concentration of 2.3 µM) were subsequently transferred by Kalypsys pintool. For primary screens, the MIPE collection was tested at 11-point dilutions (final concentrations range from 0.78 nM to 46 µM) and the NPC collection at 8-point dilutions (final concentrations range from 0.59 nM to 46 µM). Compounds tested in follow-up screens were assayed at 11-point dilutions. Cells were incubated for 48 hours, followed by addition of 3 µL of CellTiter-Glo (Promega). After a 15 min incubation at room temperature, samples were analyzed for luminescence intensity using a ViewLux High-throughput CCD imager equipped with clear filters.
A general note: In qHTS, concentration-response curves come from the screen itself.
For `COc1ccc(Cc2cnc(N)nc2N)cc1OC`, the “activity change, negative = cytotoxic” value is 16.6% (inactive).
In the case of `O=c1[nH]cnc2nc[nH]c12`, the “activity change, negative = cytotoxic” value was 12.3% (inactive).
The same measure for `CCS(=O)(=O)CCn1c([N+](=O)[O-])cnc1C`: -5.61% (inactive).
Consider `C/C=C1\[C@H]2C=C(C)C[C@]1(N)c1ccc(=O)[nH]c1C2`, for which the “activity change, negative = cytotoxic” value is 16.8% (inactive).
Next, `OCC(O)CS` (stereo not given): 9.58% (inactive); `Cc1ccsc1C(=CCCN1CCC[C@@H](C(=O)O)C1)c1sccc1C`: 0.473% (inactive).
Next, `CN1C[C@@H]2C[C@H]1CN2c1cc2c(cc1F)c(=O)c(C(=O)O)cn2C1CC1`: 21.8% [at 16.1 µM] (inactive); `Cc1cccc(C)c1NC(=O)CC12CCCN1CCC2`: -7.37% (inactive); `CC[N+](C)(CC)CCOC(=O)C1c2ccccc2Oc2ccccc21`: 6.09% (inactive).
The same measure for `Cc1c(I)c(=O)n(-c2ccccc2)n1C`: 4.43% (inactive); for `CC1CCc2cc(F)cc3c(=O)c(C(=O)O)cn1c23` (stereo not given): 4.79% (inactive); for `CN1CCN(C(=O)C2CCCCC2)CC1`: 15.5% (inactive).
`CCN(CC)CCOC(=O)C(c1ccccc1)c1ccccc1`: the “activity change, negative = cytotoxic” value is 1.6% (inactive).
Next, `Cc1ccsc1/C=C/C1=NCCCN1C`: 24.9% (inactive); `O=C1c2cccc(O)c2C(=O)c2c(O)cccc21`: -0.868% (inactive).
The same measure for `CCCCCCCCCCC(CO)CCCCCCCC` (stereo not given): 8.83% (inactive); for `C[N+](C)(C)CC(O)CC(=O)[O-]` (stereo not given): 4.34% (inactive).
The same measure for `CC(C)(C)NCC(O)COc1cccc2c1CCC(=O)N2` (stereo not given): -1.78% (inactive); for `Cc1c(N(C)C)c(=O)n(-c2ccccc2)n1C`: 8.64% (inactive).
`O=C(O)C(S)C(S)C(=O)O` (stereo not given): the “activity change, negative = cytotoxic” value was 20.4% (inactive).
On to `C[C@@H](N)C(=O)O`, for which the “activity change, negative = cytotoxic” value was 10.6% (inactive).
Next, `C[C@@H]1O[C@@H](OC[C@H]2O[C@@H](Oc3c(-c4ccc(O)c(O)c4)oc4cc(O)cc(O)c4c3=O)[C@H](O)[C@@H](O)[C@@H]2O)[C@H](O)[C@H](O)[C@H]1O`: 22.3% (inactive); `OC(CCN1CCCC1)(c1ccccc1)C1CCCCC1` (stereo not given): -6.39% (inactive); `CC[N+](CC)(CC(=O)Nc1c(C)cccc1C)Cc1ccccc1`: -1.57% (inactive).
`NS(=O)(=O)c1cc(-c2nn[nH]n2)c(NCc2cccs2)cc1Cl`: the “activity change, negative = cytotoxic” value is 23.9% (inactive).
Next, `Cc1cc(C)nc(NS(=O)(=O)c2ccc(N)cc2)n1`: 17% (inactive); `CC(=O)Nc1ccc(OCCOCCOc2ccc(NC(C)=O)cc2)cc1`: 15.2% (inactive).
Regarding `O=C(O)CCCCC1CCSS1` (stereo not given), the “activity change, negative = cytotoxic” value was 13.7% (inactive).
Regarding `NS(=O)(=O)c1cc(C2(O)NC(=O)c3ccccc32)ccc1Cl` (stereo not given), the “activity change, negative = cytotoxic” value is 14% (inactive).
The same measure for `CC(=O)[C@@]1(O)CC[C@H]2[C@@H]3C[C@H](C)C4=CC(=O)C=C[C@]4(C)[C@@]3(F)[C@@H](O)C[C@@]21C`: 3.88% (inactive); for `CC(N)CCCC(C)(C)O` (stereo not given): 9.48% (inactive).
The same measure for `CC(=O)OCC(=O)[C@@]1(O)CC[C@H]2[C@@H]3CCC4=CC(=O)C=C[C@]4(C)[C@@]3(F)[C@@H](O)C[C@@]21C`: 22.7% (inactive).
Next, `COc1ccc(C(=O)NCc2ccc(OCCN(C)C)cc2)cc1OC`: -10.4% (inactive); `O=C(O)c1ccc(OCCCOc2ccc(C(=O)O)cc2)cc1`: 22.6% (inactive); `CC(=O)N[C@@H](Cc1ccc(O)cc1)C(=O)O`: -2.55% (inactive).
On to `C[C@]1(Cn2ccnn2)[C@H](C(=O)O)N2C(=O)C[C@H]2S1(=O)=O`, for which the “activity change, negative = cytotoxic” value was 14.1% (inactive).
Next, `C[C@@H]1CCC[C@H](C)N1`: 26.4% (inactive); `O=C(Cn1ccnc1[N+](=O)[O-])NCc1ccccc1`: 1% (inactive); `COc1ccccc1Oc1c(NS(=O)(=O)c2ccc(C(C)(C)C)cc2)nc(-c2ncccn2)nc1OCCO`: -2.14% (inactive).
The same measure for `O=C(O)Cn1c(C(=O)Nc2nc(-c3ccccc3Cl)cs2)cc2ccccc21`: 7.86% (inactive).
